From ChEMBL document CHEMBL3988442, “University of Dundee, Small-Polar-MMV Screening Library” (2021)
The whole screen tested about 48,000 compounds, of which about 13,000 (27%) showed an effect of 50% or more. The list shows a part of the results.

Each compound was assayed on Wolbachia pipientis (assay: Anti-Wolbachia Cell-Based Screen). Conditions: 5 µM.
Assay type: functional
Set-up: scale not given: in the data most compounds retested in dose-response had high values

Compared with `CCc1cn[nH]c1C1CCCN(C(=O)c2cc(C#N)c(=O)[nH]c2C)C1` (stereo not given), `CCc1cn[nH]c1C1CCN(C(=O)c2cc(C#N)c(=O)[nH]c2C)CC1` is higher in “Percent Effect” value: -3.715% for the first, 0.2267% for the second.

Compared with `COCCn1cc(C(=O)N2CCCC2c2cccs2)c2ccccc21` (stereo not given), `CSc1[nH]c(=O)c(C(=O)N2CCCC2c2cccs2)cc1C#N` (stereo not given) is higher in “Percent Effect” value: 20.58% for the first, 109.4% for the second.

Compared with `O=C(c1cnc2[nH]c(=O)[nH]c(=O)c2c1)N1CCCC1C1CCCC1` (stereo not given), `Cn1c(=O)[nH]c(=O)c2cc(C(=O)N3CCCC3C3CCCC3)cnc21` (stereo not given) is higher in “Percent Effect” value: -0.6345% for the first, 9.231% for the second.

Compared with `CCC1CCCCCN1C(=O)c1cc(C#N)c(SC)[nH]c1=O` (stereo not given), `CSc1[nH]c(=O)c(C(=O)N2CCCC2C2CCCC2)cc1C#N` (stereo not given) is lower in “Percent Effect” value: 95.93% for the first, 90.55% for the second.

Compared with `N#Cc1ncn(CC(=O)N2CCCC2c2cccs2)n1` (stereo not given), `Cn1cnnc1C1CCCN(C(=O)Cc2ccc3c(c2)OCCO3)C1` (stereo not given) is higher in “Percent Effect” value: -17.52% for the first, 17.9% for the second.

Going from `COc1ccc2c(CN3CCCN(Cc4ccncc4)CC3)n[nH]c2c1` to `CCN1CCN(Cc2nc(Cc3ccccc3)n[nH]2)CC1`, the “Percent Effect” value rises from -3.33% to 2.697%.

First: Cc1cccc(-c2noc(CN3CCCC3Cn3cccn3)n2)c1 (stereo not given)
Second: c1cnn(CC2CCCN2Cc2nc(-c3ccoc3)no2)c1 (stereo not given)
The “Percent Effect” value of the first is higher: 3.964% for the first, -2.106% for the second.

Compared with `COCCc1noc(CN2CCCCC2Cn2cc(C)cn2)n1` (stereo not given), `COCCc1noc(CN2CCCC2Cn2cc(C)cn2)n1` (stereo not given) is lower in “Percent Effect” value: 4.505% for the first, 0.3604% for the second.

Compared with `COc1ccccc1-c1noc(CN2CCCC2Cn2cccn2)n1` (stereo not given), `COCCc1noc(CN2CCCC2Cn2cccn2)n1` (stereo not given) is higher in “Percent Effect” value: -4.509% for the first, 82.73% for the second.

First: COCCc1noc(CN2CCCCC2Cn2cccn2)n1 (stereo not given)
Second: c1cnn(CC2CCCN2Cc2nc(C3CC3)no2)c1 (stereo not given)
The “Percent Effect” value of the first is lower: 100.4% for the first, 112.2% for the second.

Going from `NC(=O)C1CCCN1Cc1cccc(NC(=O)c2ccsc2)c1` (stereo not given) to `O=C(c1cccnc1O)N(Cc1ccsc1)CC1CCCO1` (stereo not given), the “Percent Effect” value falls from 23.54% to -13.31%.

Going from `CCOc1ccnc(N2CCN(C(=O)CCc3cnn(C)c3)CC2)n1` to `CC(C)(C)c1cnc(CN2CCN(c3ncccn3)CC2)o1`, the “Percent Effect” value rises from -13.21% to -4.757%.

Going from `CC(C)(C)[S+]([O-])CCNC(=O)c1ccc(Cl)c2cccnc12` (stereo not given) to `O=C(CCc1ccc2c(c1)OCO2)Nc1cccnc1-n1cncn1`, the “Percent Effect” value rises from -0.5335% to 6.275%.

Compared with `CCN(CC)C(CNCc1ccc(OC)c(F)c1)c1ccco1` (stereo not given), `CCCC(C)N(C)Cc1nnc(-c2ccco2)o1` (stereo not given) is lower in “Percent Effect” value: 3.453% for the first, -4.256% for the second.

Compared with `CN(CCc1ccccc1)Cc1nc(-c2cnccn2)no1`, `CN(CCc1ccccc1)Cc1cnc(C2(C)CCCCO2)nc1` (stereo not given) is higher in “Percent Effect” value: -27.95% for the first, 153.2% for the second.

Going from `CC(C)=CCC1(CO)CCCN(Cc2cnc(N3CCOCC3)nc2)C1` (stereo not given) to `CC1(c2ncc(CN3CCN(c4ncccn4)CC3)cn2)CCCCO1` (stereo not given), the “Percent Effect” value rises from -21.22% to 136.6%.

First: CN(CCc1ccccc1)Cc1cc(C(=O)N2CCCC2(C)C)no1
Second: Cc1cc(C(=O)N2CCCC(c3nncn3C)C2)no1 (stereo not given)
The “Percent Effect” value of the first is lower: -2.856% for the first, 92.93% for the second.

Going from `Cc1cc(C)n(C2CCCN(C(=O)c3cc(C4CC4)on3)C2)n1` (stereo not given) to `Cn1cnnc1C1CCCN(C(=O)c2cc(C3CC3)on2)C1` (stereo not given), the “Percent Effect” value rises from 8.092% to 107.9%.

First: Cn1cnnc1C1CCCN(C(=O)CCc2ccc3c(c2)OCO3)C1 (stereo not given)
Second: O=C(NCc1ccc2c(c1)OCO2)N1CCCC2(C1)OCCO2
The “Percent Effect” value of the first is higher: 6.982% for the first, 2.082% for the second.

First: Cc1ccc(C(NC(=O)CN2CCc3cncnc3C2)C2CC2)cc1 (stereo not given)
Second: CC(c1ccc(-c2cnc(N)nc2)cc1)N1CCOCC1 (stereo not given)
The “Percent Effect” value of the first is lower: 0.6852% for the first, 42.28% for the second.

Compared with `Cc1nonc1OCCNc1ncnc2sc3c(c12)CCNC3`, `CNC(=O)[C@@]12CCCN(c3ncccn3)[C@@H]1CN(c1ncc(C)cn1)C2` is higher in “Percent Effect” value: -7.187% for the first, -6.772% for the second.

Going from `O=C1CN(Cc2nnc(-c3ccc(Br)cc3)o2)CCN1` to `CCn1cc(CNC(=O)CCc2nnc(-c3ccc(C)s3)o2)cn1`, the “Percent Effect” value rises from -13.92% to 1.856%.

First: Cn1cccc1C(=O)N1CCC2(CC1)CN(c1ccccn1)CCO2.O=C(O)C(F)(F)F
Second: Cn1cccc1C(=O)N1CCC2(CCCN2c2ncccn2)CC1.O=C(O)C(F)(F)F
The “Percent Effect” value of the first is lower: -8.251% for the first, 1.069% for the second.

Compared with `Cn1cccc1C(=O)N1CCC2(CCN2c2ncccn2)C1.O=C(O)C(F)(F)F` (stereo not given), `Cn1ccnc1C(=O)N1CCC2(CCN2c2ncccn2)C1.O=C(O)C(F)(F)F` (stereo not given) is higher in “Percent Effect” value: 93.48% for the first, 99.87% for the second.

Compared with `CCN1CCCC12CCN(C(=O)c1nccn1C)CC2.O=C(O)C(F)(F)F`, `Cn1ccc(C(=O)N2CCC3(CCN3c3ncccn3)C2)n1.O=C(O)C(F)(F)F` (stereo not given) is higher in “Percent Effect” value: -7.491% for the first, 111.1% for the second.

Compared with `O=C(O)C(F)(F)F.O=C(c1c[nH]cn1)N1CCC(F)(F)C2(CCN(c3ncccn3)C2)C1` (stereo not given), `CC(C)NC(=O)N1CCC2(CC1)NC(=O)CC2c1ccncc1.O=C(O)C(F)(F)F` (stereo not given) is lower in “Percent Effect” value: 7.042% for the first, -5.587% for the second.

Going from `CSc1c[nH]nc1NS(=O)(=O)c1cc(F)ccc1C` to `CC(NC(N)=O)C(=O)NCc1ccc(Br)c(F)c1` (stereo not given), the “Percent Effect” value falls from -3.23% to -7.533%.

Compared with `O=C(NCc1ccc2c(c1)OCO2)[C@H]1C=CCN1c1ncccn1`, `O=C(NCc1ccc2c(c1)OCO2)[C@@H]1C=CCN1c1ncccn1` is higher in “Percent Effect” value: 120.2% for the first, 142.5% for the second.

Going from `Cc1c(CN2CCCC(c3[nH]ncc3S(C)(=O)=O)C2)cnn1C` (stereo not given) to `CCC(CC)N1CCC(c2[nH]ncc2S(C)(=O)=O)C1` (stereo not given), the “Percent Effect” value rises from 3.915% to 101.4%.

First: CC(=O)N1CCN(C(=O)NCCCc2cn[nH]c2C)CC1
Second: CC(=O)N1CCC(c2[nH]ncc2S(C)(=O)=O)CC1
The “Percent Effect” value of the first is lower: -4.106% for the first, 87.45% for the second.

Compared with `CN1CCC(c2[nH]ncc2S(C)(=O)=O)CC1`, `CCc1cn[nH]c1C1CCN(C(=O)c2cc(C(C)=O)c(C)[nH]c2=O)CC1` is lower in “Percent Effect” value: 125.9% for the first, 3.575% for the second.

Going from `CN1CCN(C(=O)C2CCCc3[nH]ncc32)CC1` (stereo not given) to `CN1CCN(C(=O)[C@H]2C[C@H]3[C@H](CCN3Cc3nccs3)O2)CC1`, the “Percent Effect” value rises from -8.316% to 108.2%.

Compared with `CC(=O)N(C)C1CCN(C(=O)NCC(C)Cc2cccs2)CC1` (stereo not given), `CNC(=O)N1C[C@H]2N(c3ncccn3)CCC[C@@]2(C(=O)NCC2CC2)C1` is higher in “Percent Effect” value: 8.983% for the first, 110.5% for the second.

First: O=C(O)[C@@H]1CN(Cc2ccc(-c3cc[nH]n3)s2)C[C@H]1C1CC1
Second: O=C([C@H]1CN(Cc2nccs2)C[C@H]2OCC[C@@H]12)N1CCCC1
The “Percent Effect” value of the first is higher: 7.901% for the first, -16.26% for the second.

Going from `CCOC(=O)c1nnc2ccccc2c1N1CCN(C(C)C)CC1` to `CCOC(=O)NC(CNC(=O)CCc1ccccn1)CC(C)C` (stereo not given), the “Percent Effect” value falls from -0.1532% to -10.22%.

First: COC(=O)[C@H]1C[C@@H](O)CCN1S(=O)(=O)c1cc(C)c(Cl)cc1C
Second: CNS(=O)(=O)c1cc(C(=O)N2CCCCCC2CC(C)C)co1 (stereo not given)
The “Percent Effect” value of the first is lower: -11.31% for the first, 3.036% for the second.

Compared with `O=C(Nc1ccccc1C(=O)N1CCCC1)NC1CCOCC1`, `CN(C)C1(CNC(=O)C2CCCN2Cc2ccc(F)cc2)CCOCC1` (stereo not given) is lower in “Percent Effect” value: -1.242% for the first, -14.73% for the second.

Compared with `Cc1ccc(CN2CCC(c3nnc(CN4CCCCC4)n3C)CC2)o1`, `CN1CC[C@H](c2nnc(-c3cncn3C)o2)C1` is higher in “Percent Effect” value: -6.981% for the first, -6.33% for the second.

Compared with `CN1CCN(C(=O)[C@H]2CC[C@@H]3[C@@H](CCN3Cc3nccs3)O2)CC1`, `Cc1ccsc1CN1CC[C@H]2O[C@H](C(=O)N3CCCO3)CC[C@H]21` is lower in “Percent Effect” value: 100.9% for the first, -0.787% for the second.

First: O=C(NCc1nncn1C1CC1)C1(c2ccc(F)cc2)CCOCC1
Second: O=C(NCCO)C1(CC2CC(c3ccc(F)cc3)=NO2)CCOCC1 (stereo not given)
The “Percent Effect” value of the first is lower: 7.233% for the first, 103.4% for the second.

First: CC(C)NC(=O)C1(CC2CC(c3ccc(F)cc3)=NO2)CCNCC1.O=C(O)CC(O)(CC(=O)O)C(=O)O (stereo not given)
Second: O=C(NCCCO)C1(CC2CC(c3ccc(F)cc3)=NO2)CCOCC1 (stereo not given)
The “Percent Effect” value of the first is lower: 90.44% for the first, 116.1% for the second.

Going from `O=C(Nc1ccc(F)cc1)NC1(CCO)CCOCC1` to `CC1CCCCN1CCNC(=O)NCc1ccc(C#N)cc1F` (stereo not given), the “Percent Effect” value rises from -10.62% to 4.831%.

Compared with `CS(=O)(=O)N1C[C@H]2N(c3ncccn3)CCC[C@@]2(C(=O)NCC2CC2)C1`, `CC(C)CN1C[C@H]2N(c3ncccn3)CCC[C@@]2(C(=O)NCC2CC2)C1` is lower in “Percent Effect” value: 106.2% for the first, 98.73% for the second.

First: CNC(=O)[C@@]12CCCN(c3ncccn3)[C@@H]1CN(C(=O)NC(C)C)C2
Second: CNC(=O)[C@@]12CCCN(c3ncccn3)[C@@H]1CN(c1ncc(F)cn1)C2
The “Percent Effect” value of the first is lower: -11.1% for the first, 0.8573% for the second.

Compared with `CS(=O)(=O)N1C[C@H]2CNC[C@@]2(C(=O)NCCOc2ccccc2)C1`, `CC(=O)N1CCC2(CCN(Cc3cccc(F)c3)CC2)CC1.O=C(O)C(F)(F)F` is higher in “Percent Effect” value: -7.447% for the first, 4.828% for the second.

First: Cc1noc(C)c1CN1CCO[C@H]2CN(Cc3cccc(F)c3)C[C@H]21.O=C(O)C(F)(F)F.O=C(O)C(F)(F)F
Second: Cc1noc(C)c1CN1CCC2(CCN(Cc3cccc(F)c3)CC2)C1.O=C(O)C(F)(F)F.O=C(O)C(F)(F)F
The “Percent Effect” value of the first is lower: 84.77% for the first, 108.5% for the second.

Compared with `NC(=O)N1CCC2(CCN(Cc3cccc(F)c3)CC2)CC1.O=C(O)C(F)(F)F`, `O=C(O)C(F)(F)F.O=C1[C@@H]2CCN(Cc3ccoc3)C[C@@H]2OCCN1Cc1cccc(F)c1` is lower in “Percent Effect” value: 7.684% for the first, 7.665% for the second.

`Fc1ccc(CN2C[C@@H]3OCCN(CCN4CCCC4)[C@@H]3C2)cc1.O=C(O)C(F)(F)F.O=C(O)C(F)(F)F.O=C(O)C(F)(F)F` was tested, and the “Percent Effect” value was -5.638%.
